From PubChem BioAssay AID1259422 (The Scripps Research Institute Molecular Screening Center, 2018) come the findings set out here.

SMILES strings stand for the structures. About 9,300 (1.5%) of roughly 640,000 compounds were called active. Only a selection was taken, and actives are over-represented in it overall. A number with no mark means an inactive call. Rule as the data show it: active = inhibition above about 32%; inactive = the rest.

This assay in a line: TEAD-YAP interaction inhibition, primary screen, TEAD-YAP interaction inhibitor project, luminescence, HEK-TIYL cells (AID 1259422).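 Also: 0% = median of test compound wells and 100% = reference inhibitor wells.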 The note with it: TEAD-Gal4/YAP UAS-luciferase luminescence, at 9.12 µM, active compounds read high.
As usually defined, the inhibition is the change of the read-out against control, counted positive when it falls. In the case of `c1ccc2c(c1)[I+]c1ccccc1-2`, the inhibition is 60% (active).

On to `COc1ccc(-n2c(-c3ccccc3)nc3ccccc3c2=O)cc1`, for which the inhibition was 1.69%.

On to `COc1ccc2c(c1)c(C(=O)N1CCN(C)CC1)c(C)n2C`, for which the inhibition is -6.79%.

Consider `CCOC(=O)C1=C(N)Oc2n[nH]c(C)c2C12C(=O)Nc1ccc(Br)cc12` (stereo not given), for which the inhibition was 4.72%.

Consider `CC1=CC(=Cc2sc3ccccc3[n+]2C)C=C(C)O1`, for which the inhibition is 85.8% (active).

For `CCOc1ccc(C(Nc2ccccc2)P2(=S)OCC(C)(C)CO2)cc1` (stereo not given), the inhibition was 5.04%.

For `C=C(C)CN(CC)C(C)Cc1ccc(OC)c(OC)c1` (stereo not given), the inhibition was -4.32%.

With `CC(=O)Nc1cc([N+](=O)[O-])ccc1N1CCN(C)CC1`, the inhibition is -2.87%.

For the molecule `Cc1ccc2nc(NC(=O)c3c(O)c4c(n(Cc5ccco5)c3=O)CCCC4)sc2c1`, the inhibition was -4.37%.

As to `Cc1[nH]c2c(F)cccc2c1CCN`, the inhibition is 1.82%.

Consider `CN(C)P(=O)(c1cccc(C(=O)O)c1)N(C)C`, for which the inhibition is -4.89%.

Regarding `CN[C@@H]1C[C@H]2O[C@@](C)([C@@H]1OC)n1c3ccccc3c3c4c(c5c6ccccc6n2c5c31)C(=O)NC4`, the inhibition is 102% (active).

As for `Cc1cc2c(cc1Br)NC(=O)C2(c1c(O)n(C)c(=O)n(C)c1=O)C(C#N)C#N` (stereo not given), the inhibition was -14.6%.

With `COc1ccc(C=C(C#N)C#N)c(C)c1C`, the inhibition was -13.8%.

`N#Cc1ccc(NC(=O)COC(=O)CCC2CCCC2)cc1Cl`: the inhibition was 0.25%.

Take `O=C(Cc1ccc(F)cc1)N(Cc1ccco1)C1CCN(Cc2ccncc2)CC1`: the inhibition was -7.86%.

Regarding `COc1cc(CN2CCN(C)CC2)ccc1O`, the inhibition is 4.62%.

As to `C(=N\N1CCCCC1)/c1c[nH]c2ccccc12`, the inhibition is 4.68%.

On to `CCCCOc1ccccc1C1C(C#N)=C(N)Oc2c1c(=O)oc1ccccc21` (stereo not given), for which the inhibition is -0.47%.

For `CCOc1cc2c(cc1C=C(C#N)C#N)OCO2`, the inhibition was -1.58%.

Consider `CCOC(=O)C1C2NC(=S)NC1(C)Oc1cc(OC)ccc12` (stereo not given), for which the inhibition is 0.95%.

For the molecule `CC[n+]1c(/C=C/C=C2\N(C)c3ccccc3C2(C)C)n(-c2ccccc2)c2ccc(Cl)cc21`, the inhibition was 91.8% (active).

On to `c1ccc2c(CCNC3CC4CCC3C4)c[nH]c2c1` (stereo not given), for which the inhibition was -1.36%.

Regarding `O=C1NC(=S)NC(=O)C1=Cc1ccc(-c2ccccc2)o1`, the inhibition is 1.36%.

Regarding `COc1cc(/C=C2\C(=O)NC(=O)N(c3ccccc3)C2=O)ccc1O`, the inhibition is 11.5%.

Turning to `O=C1CC(=O)N(C2CCCCCC2)C(=O)N1`, the inhibition was -0.34%.

As for `C[C@@H]1C[C@H]2CC[C@H](O2)[C@H](C)C(=O)O[C@@H](C)C[C@@H]2CC[C@@H](O2)[C@@H](C)C(=O)O[C@H](C)C[C@H]2CC[C@H](O2)[C@H](C)C(=O)O[C@@H](C)C[C@@H]2CC[C@@H](O2)[C@@H](C)C(=O)O1`, the inhibition was 94.6% (active).

In the case of `Cc1ccc(NC(=O)C2C3c4ccccc4C(c4ccccc43)C2C(=O)O)cc1` (stereo not given), the inhibition is -0.29%.

As for `CCCCC[n+]1ccc(-c2cc[n+](CCCCC)cc2)cc1`, the inhibition is 56.5% (active).

On to `C=C1C[C@@H](c2ccccc2)N2CCC[C@H]2[C@H]1C`, for which the inhibition was -6.5%.

In the case of `O=C(c1ccccc1)c1cc(Cl)ccc1N1C(=O)c2ccccc2C1=O`, the inhibition is -3.06%.

On to `CCCCCCOc1ccc(C=C2C(=O)NC(=S)NC2=O)cc1`, for which the inhibition is 13%.

With `CCC(=O)C1=C(C)OC(N)=C(C(=O)OC)C12C(=O)Nc1ccccc12` (stereo not given), the inhibition is 3.18%.

Take `COc1ccc(C(C[N+](=O)[O-])c2c(-c3ccccc3)[nH]c3ccccc23)cc1` (stereo not given): the inhibition was 52.6% (active).

For the molecule `N#C/C(=C\c1cc2c(cc1Cl)OCO2)c1nn(CCO)c(N)c1C#N`, the inhibition is -18.8%.
